Data on 40 molecules can be found in PubChem BioAssay (EPA / NIEHS).

Structures are written as SMILES. Activity calls are given as the source filed them. Rule for the calls: active = hit-call score of the fitted dose curve at least 0.9, where 1 is the maximum; inactive = score below 0.9.

This test in a line: ATG_M_06_CIS: Attagene CIS-FACTORIAL HepG2 Assay for M06 Transcription Factor (Internal Marker) (AID 2282950). The note with it: HepG2 Attagene CIS-FACTORIAL M06 internal marker reporter; actives raise or lower the signal. On the procedure:
ATG_CIS is a cell-based, multiplexed-readout assay that uses HepG2, a human liver cell line, with measurements taken at 24 hours after chemical dosing in a 24-well plate.ATG_M_06_CIS is one of 52 assay component(s) measured or calculated from the ATG_CIS assay. It is designed to make measurements of mRNA induction, a form of inducible reporter, as detected with fluorescence intensity signals by Reverse transcription polymerase chain reaction (RT-PCR) and Capillary electrophoresis technology.Data from the assay component ATG_M_06_CIS was analyzed into 1 assay endpoint. This assay endpoint, ATG_M_06_CIS, was analyzed with bidirectional fitting relative to DMSO as the negative control and baseline of activity. Using a type of inducible reporter, measures of mRNA for gain or loss-of-signal activity can be used to understand the background control at the transcription factor-level as they relate to the gene . Furthermore, this assay endpoint can be referred to as a secondary readout, because this assay has produced multiple assay endpoints where this one serves a background control function. To generalize the intended target to other relatable targets, this assay endpoint is annotated to the background measurement intended target family, where the subfamily is internal marker.
Human liver HepG2 cells are transiently transfected with multiple reporter transcription units (MRTUs) in 6-well plates using FuGene 6 reagent (Roche; 3 ml FuGene/1 mg DNA). The MRTU constructs are regulated by a cis-regulating element (promoter). […] A major difference between the CIS and TRANS system is that in CIS activities of endogenous TFs are measured, whereas the TRANS assay evaluates changes in activities of exogenous, chimeric NR-Gal4 proteins. […] At the end of 24 hour incubation, total RNA was isolated using TriZol reagent (Invitrogen). The isolated RNA is then reverse-transcribed using oligo(dT) primer and Mo-MLV reverse transcriptase (Invitrogen) with DNAse I (Ambion) treatment for 30 min. The one-tenth of the produced cDNA was amplified by PCR using Taq DNA polymerase (Invitrogen) and two reporter sequence-specific primers. The PCR products were fluorescently labeled by primer extension with 6-arboxyfluorescein (6-FAM) 5'-labeled reporter sequence-specific primer (2 min at 95 C, 20 s at 68 C and 10 min at 72 C) and these products were digested with 5U of HpaI (New England Biolabs) for 2h at 37 C. The fragments were purified using Qiaquick PCR columns (Qiagen), analyzed on an ABI 3130xL genetic analyzer (Applied Biosystems) with peak positions identified by using a set of X-rhodamine (ROX)-labeled MapMarker1000 molecular weight standards (BioVentures). The raw capillary electrophoresis data was processed using Attagraph software (Attagene).
As for `O=P(O)(O)Oc1ccccc1`, the call was inactive.
As to `O=S(=O)(O)CC(O)CCl` (stereo not given), the molecule was called inactive.
As for `CCC(CC)C(=O)O`, the entry is “inactive”; as for `C1CN(SSN2CCOCC2)CCO1`, “inactive”.
With `CCCOCCOCCOCCO`, the outcome was inactive.
As for `COC(=O)c1c(C)cc(O)c(C)c1O`, the entry is “inactive”; as for `CCC(Cc1ccccc1)(C(=O)c1ccc(N2CCOCC2)cc1)N(C)C` (stereo not given), “inactive”; as for `Nc1ccc(N)c(Cl)c1`, “inactive”.
As for `CCCc1ccc(OC)cc1`, the entry is “inactive”; as for `Cn1c([N+](=O)[O-])cnc1COC(N)=O`, “inactive”.
Consider `CCCCNc1ccc(NCCCC)c2c1C(=O)c1ccccc1C2=O`, for which the molecule was called inactive.
Then `O=C1C=CC(=O)O1`, with “inactive”; and `NNC(=O)c1cccc(C(=O)NN)c1`, with “inactive”.
As for `CCCCCCCCCCC=CC#N`, the entry is “inactive”; as for `C=C1[C@H]2CC[C@@H]3[C@H]2C(C)(C)CCC[C@]13C`, “inactive”; as for `O=C1C(N(CO)C(=O)NCO)N(CO)C(=O)N1CO` (stereo not given), “inactive”.
As for `COC(=O)c1ccccc1OC`, the entry is “inactive”; as for `CC[C@H]1OC(=O)[C@H](C)[C@@H](O[C@H]2C[C@@](C)(OC)[C@@H](O)[C@H](C)O2)[C@H](C)[C@@H](O[C@@H]2O[C@H](C)C[C@H](N(C)C)[C@H]2O)[C@](C)(O)C[C@@H](C)C(=NOCOCCOC)[C@H](C)[C@@H](O)[C@]1(C)O`, “inactive”; as for `O=Cc1ccc(CO)o1`, “inactive”.
Take `O=C(O)c1cc2ccccc2nc1C(=O)O`: the call was inactive.
Then `Nc1ccc(N=Nc2ccccc2)c(N)n1`, with “inactive”; and `C[Si](C)O[Si](C)(C)O[Si](C)(C)O[Si](C)C`, with “inactive”; and `CC(C)C(=O)C(C)C`, with “inactive”.
As for `C=CC(C)(CCC=C(C)C)OC(=O)C(C)C` (stereo not given), the entry is “inactive”; as for `CC1(C)[C@H]2CC[C@]1(C)C(=O)C2`, “inactive”; as for `COc1ccc2nc(N)sc2c1`, “inactive”.
As for `CC=C1CC2C=CC1C2` (stereo not given), the entry is “inactive”.
With `CCCCC/C=C\C/C=C\CCCCCCCC(=O)OC`, the molecule was called inactive.
Then `CCCCCCCCCCCCCCCC(=O)OCC`, with “inactive”; and `COCc1c(C(C)C)nc(C(C)C)c(/C=C/[C@@H](O)C[C@@H](O)CC(=O)O)c1-c1ccc(F)cc1`, with “inactive”; and `CC1(C)S[C@@H]2[C@H](NC(=O)COc3ccccc3)C(=O)N2[C@H]1C(=O)O`, with “inactive”.
As for `CCOC(=O)N1CCC(=C2c3ccc(Cl)cc3CCc3cccnc32)CC1`, the entry is “inactive”; as for `O=C1CC2CC1C1CCCC21` (stereo not given), “inactive”.
Then `CC=CCO`, with “inactive”; and `O=S(=O)(Oc1ccc(Cl)cc1Cl)c1ccccc1`, with “inactive”.
For the molecule `CCOC(F)(F)C(F)(F)C(F)(F)C(F)(F)F`, the molecule was classed as inactive.
Then `Cc1cc(=O)n(-c2ccccc2)n1C`, with “inactive”.
As for `C=CC(=O)OCCC(=O)O`, the entry is “inactive”; as for `COC(=O)c1sccc1S(N)(=O)=O`, “inactive”.
As for `C=CC(=O)OCC(Br)CBr` (stereo not given), the entry is “inactive”.
